PubChem BioAssay (Tox21)
Records with an inconclusive call do not appear. Active and inactive are the calls of the source. Unless noted, calls follow the shape of the dose curve; as a rule, active = well fitted curve in the direction sought with a large enough effect in the repeat runs; inconclusive = weak or mixed curves; inactive = no such curve, though single readings can be large; an effect the other way counts as inactive or inconclusive.

How the values were obtained:
[1] = target: Androgen receptor (Homo sapiens) (UniProt P10275); test: qHTS assay to identify small molecule agonists of the androgen receptor (AR) signaling pathway using the MDA cell line (AID 743040; also: nearly all actives have a fitted effect of over 20% in size)
Method in brief: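 Luciferase read-out, ONE-Glo, 30 min RT. Cells: MDA-kb2 AR-luc, MMTV promoter with AR and GR response elements. Compound exposure 16 h, 37C, 0% CO2, after 5 h pre-incubation. qHTS agonist mode.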

[2] = qHTS assay to identify small molecule antagonists of the androgen receptor (AR) signaling pathway using the MDA cell line - cell viability counter screen (AID 743041; also: nearly all actives have a fitted effect of over 45% in size)
Method in brief: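 Cytotoxicity counter screen: MDA-kb2 AR-luc cells, compound + R1881, 16 h, 37C, 0% CO2; CellTiter-Fluor added at 15.5 h, fluorescence read after 30 min.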

[3] = target: Androgen receptor (Homo sapiens) (UniProt P10275); test: qHTS assay to identify small molecule antagonists of the androgen receptor (AR) signaling pathway using the MDA cell line (AID 743042; also: nearly all actives have a fitted effect of over 55% in size)
Method in brief: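 MDA-kb2 breast carcinoma cells carrying MMTV-luciferase (AR/GR responsive) were co-treated with compounds and the agonist R1881 for 16 h at 37C. Inhibition read as ONE-Glo luminescence; CellTiter-Fluor fluorescence measured in parallel for cytotoxicity.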

[4] = qHTS assay to identify small molecule antagonists of the thyroid receptor (TR) signaling pathway - cell viability counter screen (AID 743064); also: nearly all actives have a fitted effect of over 50% in size
Method in brief: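 Fluorescence from CellTiter-Fluor, added after 23.5 h exposure at 37 °C, reported viability of GH3.TRE-Luc cells co-treated with compound and 1 nM T3. Measured in the same wells as the luciferase TR readout.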

[5] = qHTS assay to identify small molecule antagonists of the thyroid receptor (TR) signaling pathway (AID 743065); also: series mostly up to about 70 µM; nearly all actives have a fitted effect of over 55% in size
Method in brief: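 GH3.TRE-Luc rat pituitary cells (two TREs driving luciferase) were dosed with compound, then stimulated with 1 nM T3 (final) for 23.5 h at 37 C. ONE-Glo luminescence was the read-out, with CellTiter-Fluor fluorescence as the cytotoxicity counter-screen.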

[6] = test system: thyroid hormone receptor (rat, GH3 cells); test: qHTS assay to identify small molecule agonists of the thyroid receptor (TR) signaling pathway (AID 743066; calls by dose curve)
[7] = target: Estrogen receptor (Homo sapiens) (UniProt P03372); test: qHTS assay to identify small molecule antagonists of the estrogen receptor alpha (ER-alpha) signaling pathway (AID 743069; active = well fitted curve in the direction sought with a large enough effect in the signal ratio in the repeat runs, not every such curve was filed as active; the % refers to the signal ratio)
Method in brief: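 Beta-lactamase FRET fluorescence is read after 2 hr at room temperature with LiveBLAzer B/G substrate. Before that, ER-alpha-bla HEK293 cells sit 4 hr after plating, then receive compound plus 17beta-estradiol and incubate 18 hr at 37C.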

[8] = qHTS assay to identify small molecule antagonists of the estrogen receptor alpha (ER-alpha) signaling pathway - cell viability counter screen (AID 743074; calls by dose curve;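 also: HEK293 cells carrying ER-alpha-UAS-bla reporter stimulated with 17beta-estradiol; nearly all actives have a fitted effect of over 45% in size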)
[9] = target: Estrogen receptor (Homo sapiens) (UniProt P03372); test: qHTS assay to identify small molecule agonists of the estrogen receptor alpha (ER-alpha) signaling pathway (AID 743075; calls by dose curve;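 also: HEK293 GripTite cells with ER-alpha and UAS-driven beta-lactamase reporter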)
[10] = target: Estrogen receptor (Homo sapiens) (UniProt P03372); test: qHTS assay to identify small molecule agonists of the estrogen receptor alpha (ER-alpha) signaling pathway using the BG1 cell line (AID 743079); also: nearly all actives have a fitted effect of over 20% in size
[11] = qHTS assay to identify small molecule antagonists of the estrogen receptor alpha (ER-alpha) signaling pathway using the BG1 cell line (AID 743080; calls by dose curve;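 also: BG1 cells stimulated with 17beta-estradiol alongside compound; series mostly up to about 70 µM; nearly all actives have a fitted effect of over 25% in size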)
Method in brief: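 BG1Luc4E2, endogenous ER-alpha, 4xERE-luc; 5 d charcoal-stripped FBS, phenol red free; 24 h plating; cpd + 17beta-estradiol 21.5 h, 37 C/5% CO2; CellTiter-Fluor viability 30 min, then ONE-Glo luciferase 30 min RT.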

[12] = qHTS assay to identify small molecule antagonists of the estrogen receptor alpha (ER-alpha) signaling pathway using the BG1 cell line - cell viability counter screen (AID 743081);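 also: compound given together with 17beta-estradiol as the ER stimulus; series mostly up to about 70 µM; nearly all actives have a fitted effect of over 45% in size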
[13] = target: Aromatase (Homo sapiens) (UniProt P11511); test: qHTS assay to identify aromatase inhibitors (AID 743083); also: series mostly up to about 70 µM; nearly all actives have a fitted effect of over 55% in size
[14] = qHTS assay to identify aromatase inhibitors - cell viability counter screen (AID 743084);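 also: cells stimulated with testosterone during compound exposure; nearly all actives have a fitted effect of over 55% in size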
[15] = target: Aryl hydrocarbon receptor (Homo sapiens) (UniProt P35869); test: qHTS assay to identify small molecule that activate the aryl hydrocarbon receptor (AhR) signaling pathway (AID 743085);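 also: HG2L7.5c1 human HepG2 liver cells with stably integrated DRE-driven firefly reporter; series mostly up to about 70 µM; nearly all actives have a fitted effect of over 15% in size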
Method in brief: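 Cell line HG2L7.5c1 (human hepatoma, 20× DRE-luc). Plated, 5 h 37C, compound/DMSO added, 24 h 37C. CellTiter-Fluor 30 min 37C → fluorescence; then ONE-Glo 30 min RT → luminescence.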

[16] = qHTS assay to identify small molecule that activate the aryl hydrocarbon receptor (AhR) signaling pathway - cell viability counter screen (AID 743086);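 also: HepG2 liver cells carrying the AhR DRE luciferase reporter; series mostly up to about 70 µM; nearly all actives have a fitted effect of over 45% in size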
Method in brief: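 HepG2-AhR-luc (HG2L7.5c1) cells, 4000/well, treated 24 h at 37 C with compound; viability measured as CellTiter-Fluor fluorescence after 30 min in the same wells as the luciferase read.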

[17] = target: Peroxisome proliferator-activated receptor gamma (Homo sapiens) (UniProt P37231); test: qHTS assay to identify small molecule agonists of the peroxisome proliferator-activated receptor gamma (PPARg) signaling pathway (AID 743094; active = well fitted activation curve with a large enough effect in the signal ratio in the repeat runs, not every such curve was filed as active; the % refers to the signal ratio)
Method in brief: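 Agonist activity was taken from a beta-lactamase reporter (FRET substrate, 1 h at room temperature) in HEK293H cells carrying a PPARg UAS-bla construct. Compounds in DMSO were incubated 17 h at 37C after a 5 h cell pre-incubation.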

[18] = qHTS assay to identify small molecule antagonists of the estrogen related receptor (ERR) signaling pathway - cell viability counter screen (AID 1224818);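 also: series mostly up to about 46 µM; viability measured after 17.5 h of compound exposure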
Method in brief: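 Cytotoxicity counter screen: fluorescence from CellTiter-Fluor, added after 17.5 h compound exposure at 37 C and read 30 min later. ERR cell line seeded at 2,000 cells/well, preincubated 6 h before dosing.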

[19] = qHTS assay to identify small molecule agonists of the estrogen related receptor (ERR) signaling pathway (AID 1224820)
Method in brief: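 Following a 6 h settling period, 2,000 ERR cells per well receive DMSO-dissolved compounds by pin tool and incubate 18 h at 37 C; agonist activity is scored from One-Glo luminescence read 30 min post-addition.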

[20] = test system: estrogen-related receptor alpha (ERRalpha) with PGC-1alpha coactivator, human; test: qHTS assay to identify small molecule antagonists of the estrogen related receptor signaling pathway with the pleiotropic PPARgamma coactivator (PGC) (AID 1224821; calls by dose curve;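 also: series mostly up to about 46 µM; lower luminescence signal means antagonism of PGC/ERR signalling; nearly all actives have a fitted effect of over 50% in size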)
Method in brief: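 Screening used NTP's PGC/ERR cells, dosed via pin tool with compound in DMSO alongside positive and negative controls. After 18 h at 37 C, One-Glo reagent sat 30 min at room temperature before luminescence detection.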

[21] = qHTS assay to identify small molecule antagonists of the estrogen related receptor signaling pathway with the pleiotropic PPARgamma coactivator (PGC) cell viability counter screen (AID 1224822; also: series mostly up to about 46 µM)
Method in brief: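 Viability counter-screen read by fluorescence intensity after 30 min with CellTiter-Fluor at 37 C; PGC/ERR reporter cells were exposed to compounds for 17.5 h at 37 C following a 6 h preincubation.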

[22] = qHTS assay to identify small molecule agonists of the estrogen related receptor signaling pathway with the pleiotropic PPARgamma coactivator (PGC) (AID 1224823)
Method in brief: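 In this quantitative high-throughput screen, an 18 h, 37 C treatment of PGC/ERR cells with compounds in DMSO preceded a One-Glo luminescence read taken after 30 min at room temperature.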

[23] = qHTS assay to identify small molecule phospholipidosis (PLD) inducers (AID 1259344; active = well fitted curve in the direction sought with a large enough effect; an effect the other way counts as inactive or inconclusive)
Method in brief: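 Read-out is LipidTOX Red fluorescence (ex 595/em 615) imaged in HepG2 cells after 24 h compound exposure at 37 C, with Hoechst nuclear counterstain (ex 352/em 461) allowing per-cell normalisation.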

[24] = target: Nuclear receptor subfamily 1 group I member 2 (Rattus norvegicus) (UniProt Q9R1A7); test: Rat pregnane X receptor (rPXR) activation by small molecules, qHTS assay (AID 1346983); details: rPXR luciferase reporter cells, One-Glo luminescence, 24 h; max activation: active compounds read high; also: nearly all actives have a fitted effect of over 20% in size
Method in brief: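 Cell-based rPXR activation assay: rPXR cells, 2,000 per well, rested 5hr at 37 C, then exposed to compounds in DMSO for 24 hr at 37 C. Luciferase activity read by One-Glo luminescence after 30 min at room temperature.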

[25] = target: Nuclear receptor subfamily 1 group I member 2 (Homo sapiens) (UniProt O75469); test: CYP3A4 induction through human pregnane X receptor (PXR) by small molecules, qHTS assay (AID 1346984); also: nearly all actives have a fitted effect of over 40% in size
Method in brief: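 Read-out is luminescence after One-Glo addition, following a 3 hr, 37C incubation with Luciferin-IPA CYP3A4 substrate (3uM final). Before that, compounds were on DPX-2 cells (HepG2 co-transfected with PXR element plus CYP3A4-promoter luciferase) for 24 hr at 37C.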

[26] = target: Nuclear receptor subfamily 1 group I member 2 (Homo sapiens) (UniProt O75469); test: Human pregnane X receptor (PXR) activation by small molecules, qHTS assay (AID 1346985); also: nearly all actives have a fitted effect of over 40% in size
Method in brief: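 DPX-2 cells (HepG2 co-transfected with a PXR response element and a CYP3A4-promoter luciferase construct) were seeded at 2,000 per well, rested 5 hr at 37C, then exposed to DMSO-dissolved compounds for 24 hr. Activation was read as luciferase luminescence.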
% is scaled to controls: 0 for no effect and ±100 for the full control effect.

Chain of Estrogen receptor (Homo sapiens) (P03372 whole entry, looked up): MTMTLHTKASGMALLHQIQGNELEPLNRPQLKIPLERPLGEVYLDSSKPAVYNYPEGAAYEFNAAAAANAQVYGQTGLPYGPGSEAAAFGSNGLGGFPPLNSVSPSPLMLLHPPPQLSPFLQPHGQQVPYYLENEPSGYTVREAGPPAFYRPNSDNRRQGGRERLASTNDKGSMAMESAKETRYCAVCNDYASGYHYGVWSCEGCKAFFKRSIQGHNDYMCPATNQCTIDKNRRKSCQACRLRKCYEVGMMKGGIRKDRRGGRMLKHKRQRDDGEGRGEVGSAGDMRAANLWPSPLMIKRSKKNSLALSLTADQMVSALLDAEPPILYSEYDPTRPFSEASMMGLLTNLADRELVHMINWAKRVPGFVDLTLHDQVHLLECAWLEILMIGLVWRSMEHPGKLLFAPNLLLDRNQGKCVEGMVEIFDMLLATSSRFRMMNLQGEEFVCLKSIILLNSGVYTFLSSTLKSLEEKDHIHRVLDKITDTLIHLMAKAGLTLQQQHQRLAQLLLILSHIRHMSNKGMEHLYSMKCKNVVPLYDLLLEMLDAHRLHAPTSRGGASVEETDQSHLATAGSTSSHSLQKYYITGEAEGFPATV
Chain of Androgen receptor (Homo sapiens) (P10275 whole entry, looked up): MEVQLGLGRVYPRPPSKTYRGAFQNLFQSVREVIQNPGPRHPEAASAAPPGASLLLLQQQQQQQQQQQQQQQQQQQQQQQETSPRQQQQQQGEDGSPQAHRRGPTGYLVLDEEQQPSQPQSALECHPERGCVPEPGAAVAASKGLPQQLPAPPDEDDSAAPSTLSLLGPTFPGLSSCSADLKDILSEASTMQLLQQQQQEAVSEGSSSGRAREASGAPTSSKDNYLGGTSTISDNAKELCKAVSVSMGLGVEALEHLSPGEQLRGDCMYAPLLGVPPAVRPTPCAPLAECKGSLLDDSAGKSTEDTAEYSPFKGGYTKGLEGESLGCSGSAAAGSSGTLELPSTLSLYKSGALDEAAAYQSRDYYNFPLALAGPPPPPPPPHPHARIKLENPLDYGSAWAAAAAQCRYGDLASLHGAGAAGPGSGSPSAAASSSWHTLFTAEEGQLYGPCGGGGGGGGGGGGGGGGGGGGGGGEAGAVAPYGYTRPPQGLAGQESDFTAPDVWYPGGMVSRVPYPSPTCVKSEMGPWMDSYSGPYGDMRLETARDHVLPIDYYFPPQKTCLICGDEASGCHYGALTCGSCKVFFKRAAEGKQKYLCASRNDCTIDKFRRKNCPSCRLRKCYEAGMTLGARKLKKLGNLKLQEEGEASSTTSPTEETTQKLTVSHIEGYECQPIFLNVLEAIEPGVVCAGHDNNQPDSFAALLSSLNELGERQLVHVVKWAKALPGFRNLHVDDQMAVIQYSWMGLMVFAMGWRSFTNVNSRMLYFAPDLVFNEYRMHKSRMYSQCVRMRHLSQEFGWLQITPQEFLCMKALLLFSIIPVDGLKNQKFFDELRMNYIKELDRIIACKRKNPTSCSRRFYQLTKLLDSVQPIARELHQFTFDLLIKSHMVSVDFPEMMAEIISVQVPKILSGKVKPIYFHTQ
Chain of Aromatase (Homo sapiens) (P11511 whole entry, looked up): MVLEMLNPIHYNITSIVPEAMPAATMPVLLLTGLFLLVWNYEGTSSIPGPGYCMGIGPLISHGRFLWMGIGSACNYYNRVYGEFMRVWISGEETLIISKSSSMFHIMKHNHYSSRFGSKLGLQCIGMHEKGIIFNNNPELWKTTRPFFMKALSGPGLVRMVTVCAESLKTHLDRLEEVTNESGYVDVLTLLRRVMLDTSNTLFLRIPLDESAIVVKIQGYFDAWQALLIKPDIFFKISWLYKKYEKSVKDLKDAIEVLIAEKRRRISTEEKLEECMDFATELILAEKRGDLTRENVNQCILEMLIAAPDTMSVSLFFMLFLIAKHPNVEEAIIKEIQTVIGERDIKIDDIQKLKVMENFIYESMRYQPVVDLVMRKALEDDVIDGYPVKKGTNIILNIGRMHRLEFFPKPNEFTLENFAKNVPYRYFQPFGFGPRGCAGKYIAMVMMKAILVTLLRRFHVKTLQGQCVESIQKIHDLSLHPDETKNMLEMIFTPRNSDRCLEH
Chain of Peroxisome proliferator-activated receptor gamma (Homo sapiens) (P37231 whole entry, looked up): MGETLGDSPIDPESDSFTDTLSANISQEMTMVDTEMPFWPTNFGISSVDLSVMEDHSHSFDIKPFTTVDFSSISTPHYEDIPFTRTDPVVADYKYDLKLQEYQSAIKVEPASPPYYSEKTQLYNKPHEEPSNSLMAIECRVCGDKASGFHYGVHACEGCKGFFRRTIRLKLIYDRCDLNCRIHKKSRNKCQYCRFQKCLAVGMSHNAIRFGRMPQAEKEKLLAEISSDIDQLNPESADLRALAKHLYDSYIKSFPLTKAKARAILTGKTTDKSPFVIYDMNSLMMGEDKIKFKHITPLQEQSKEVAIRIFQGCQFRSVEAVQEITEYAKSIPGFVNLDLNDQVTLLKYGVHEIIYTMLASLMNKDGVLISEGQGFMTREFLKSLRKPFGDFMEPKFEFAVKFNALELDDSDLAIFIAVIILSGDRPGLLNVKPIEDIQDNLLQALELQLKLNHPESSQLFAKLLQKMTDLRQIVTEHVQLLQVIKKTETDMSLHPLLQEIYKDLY
Chain of Nuclear receptor subfamily 1 group I member 2 (Rattus norvegicus) (Q9R1A7 whole entry, looked up): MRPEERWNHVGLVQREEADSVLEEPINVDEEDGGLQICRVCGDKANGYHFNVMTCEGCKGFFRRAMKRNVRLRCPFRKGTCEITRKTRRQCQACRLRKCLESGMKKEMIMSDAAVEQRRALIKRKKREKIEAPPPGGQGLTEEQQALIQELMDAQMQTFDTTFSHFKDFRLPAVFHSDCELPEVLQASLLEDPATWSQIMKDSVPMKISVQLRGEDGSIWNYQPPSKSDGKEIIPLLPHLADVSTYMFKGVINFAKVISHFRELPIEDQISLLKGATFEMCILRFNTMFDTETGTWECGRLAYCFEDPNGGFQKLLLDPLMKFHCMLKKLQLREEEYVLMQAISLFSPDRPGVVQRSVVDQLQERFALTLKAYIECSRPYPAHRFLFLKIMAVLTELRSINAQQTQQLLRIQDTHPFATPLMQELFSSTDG
Chain of Aryl hydrocarbon receptor (Homo sapiens) (P35869 whole entry, looked up): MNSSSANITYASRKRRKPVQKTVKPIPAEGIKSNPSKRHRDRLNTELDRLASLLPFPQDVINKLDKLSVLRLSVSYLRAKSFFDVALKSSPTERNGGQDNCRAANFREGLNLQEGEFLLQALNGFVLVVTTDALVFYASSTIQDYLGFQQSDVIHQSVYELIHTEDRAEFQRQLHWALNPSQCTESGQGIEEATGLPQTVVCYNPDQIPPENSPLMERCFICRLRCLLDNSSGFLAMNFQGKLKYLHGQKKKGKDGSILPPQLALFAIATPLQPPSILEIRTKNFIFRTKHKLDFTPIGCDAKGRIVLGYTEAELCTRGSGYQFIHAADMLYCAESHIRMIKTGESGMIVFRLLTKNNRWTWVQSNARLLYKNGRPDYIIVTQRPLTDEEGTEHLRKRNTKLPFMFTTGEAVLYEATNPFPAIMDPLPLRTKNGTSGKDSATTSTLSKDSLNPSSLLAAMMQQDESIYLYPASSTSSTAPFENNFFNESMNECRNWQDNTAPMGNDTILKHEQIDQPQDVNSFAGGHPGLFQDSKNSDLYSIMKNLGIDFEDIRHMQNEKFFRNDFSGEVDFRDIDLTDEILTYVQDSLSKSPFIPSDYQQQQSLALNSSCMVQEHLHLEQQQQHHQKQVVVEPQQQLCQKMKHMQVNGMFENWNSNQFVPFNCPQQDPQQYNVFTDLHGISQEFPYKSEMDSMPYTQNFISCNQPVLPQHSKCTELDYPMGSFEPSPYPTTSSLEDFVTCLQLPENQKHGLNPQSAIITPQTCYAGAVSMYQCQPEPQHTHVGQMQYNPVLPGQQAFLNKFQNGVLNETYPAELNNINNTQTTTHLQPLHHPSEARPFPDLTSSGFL

CCCCCN(C)CCC(O)(P(=O)(O)O)P(=O)(O)O
inactive: Potency [1] | Potency [2] | Potency [3] | Potency [4] | Potency [5] | Potency [6] | Potency [7] | Potency [8] | Potency [9] | Potency [10] | Potency [11] | Potency [12] | Potency [13] | Potency [14] | Potency [15] | Potency [16] | Potency [17] | Potency [18] | Potency [19] | Potency [20] | Potency [21] | Potency [22] | Potency [23] | max activation [24] -1.96% | Potency [25] | Potency [26]
